Assay results as given in PubChem BioAssay (NCI).
The panel holds about 79,000 compounds, 15% with a hit somewhere; the sample as a whole holds those more often. Calls of active or inactive are those of the source. No stated cut-off is given here; in the data, active means growth inhibition above about 70%; inactive means the rest.

Columns and labels:
[1] = NCI Yeast Anticancer Drug Screen. Data for the rad52 strain (AID 147);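 further: 0% = growth of vehicle-treated control cultures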; details: S. cerevisiae rad52 mutant growth inhibition, stronger effect = higher value
Summary of the method: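 Here a repair-compromised yeast strain receives each compound; its growth is then quantified and normalised to vehicle-only controls.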

[2] = NCI Yeast Anticancer Drug Screen. Data for the wt1 strain (AID 149);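 further: 0% = growth of vehicle-treated wt1 cultures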; details: S. cerevisiae wt1 strain (SPY 50644) growth inhibition, stronger effect = higher value
Summary of the method: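 Using yeast strain wt1, compound-induced growth inhibition was determined against vehicle-treated cultures.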

[3] = NCI Yeast Anticancer Drug Screen. Data for the rad50EPP+ strain (AID 151);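 further: 0% = growth of vehicle-treated control cultures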; details: S. cerevisiae rad50 mutant strain, stronger effect = higher value
Summary of the method: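 Read-out is yeast growth inhibition relative to vehicle; cells used were the rad50EPP+ strain.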

[4] = NCI Yeast Anticancer Drug Screen. Data for the mgt1 strain (AID 153); details: S. cerevisiae mgt1 mutant growth inhibition, stronger effect = higher value
Summary of the method: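 Measured: inhibition of mgt1 yeast growth by compound, normalized to vehicle-treated cultures.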

[5] = NCI Yeast Anticancer Drug Screen. Data for the rad50 strain (AID 155);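 further: 0% = growth of vehicle-only cultures of the same strain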; details: S. cerevisiae rad50 strain growth inhibition, stronger effect = higher value
Summary of the method: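 Relative growth inhibition (compound vs vehicle) was measured in yeast with a defined repair-gene alteration.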

[6] = NCI Yeast Anticancer Drug Screen. Data for the mec2-1 strain (AID 157); details: S. cerevisiae mec2-1 strain, stronger effect = higher value
Summary of the method: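 Using mec2-1 yeast: add compound, measure growth, express inhibition versus vehicle-treated cultures.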

[7] = NCI Yeast Anticancer Drug Screen. Data for the rad14 strain (AID 159);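 further: 0% = growth of vehicle-treated control cultures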; details: S. cerevisiae rad14 strain growth inhibition, stronger effect = higher value
Summary of the method: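 Screen for anticancer potential: a yeast strain altered in DNA damage repair is grown with compound, and reduced growth is quantified against vehicle controls.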

[8] = NCI Yeast Anticancer Drug Screen. Data for the sgs1 mgt1 strain (AID 161);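 further: 0% = growth of cultures given vehicle only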; details: S. cerevisiae sgs1 mgt1 strain, stronger effect = higher value
Summary of the method: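 Compounds are added to genetically altered yeast, and growth is compared with cultures given vehicle alone to give percent inhibition.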

[9] = NCI Yeast Anticancer Drug Screen. Data for the CLN2oe strain (AID 163);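 further: 0% = growth of vehicle-only control cultures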; details: S. cerevisiae CLN2oe strain, stronger effect = higher value
Summary of the method: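 Whole-cell yeast growth assay. A strain engineered for altered cell-cycle control received compound, and inhibition relative to vehicle-treated cultures was recorded.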

[10] = NCI Yeast Anticancer Drug Screen. Data for the cln2 rad14 strain (AID 165);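 further: 0% = growth equal to vehicle treated cultures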; details: S. cerevisiae cln2 rad14 strain, stronger effect = higher value
Summary of the method: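 Yeast strain cln2 rad14, bearing defects in cell cycle control and DNA repair, serves as the test system; values reflect growth inhibition compared with vehicle.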

[11] = NCI Yeast Anticancer Drug Screen. Data for the bub3 strain (AID 167); details: S. cerevisiae bub3 mutant strain, stronger effect = higher value
Summary of the method: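 Screening used yeast with an engineered genetic alteration affecting cell cycle control. Compound-exposed cultures were compared with vehicle cultures, and reduced growth was taken as inhibition.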

[12] = NCI Yeast Anticancer Drug Screen. Data for the wt2 strain (AID 169);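 further: 0% = growth of vehicle-treated yeast cultures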; details: S. cerevisiae wt2 strain growth inhibition, stronger effect = higher value
Summary of the method: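 Treated yeast vs. vehicle-treated yeast: growth inhibition determined.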

[13] = NCI Yeast Anticancer Drug Screen. Data for the mlh1 strain (AID 171);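 further: 0% = growth of vehicle-treated control cultures of the same strain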; details: S. cerevisiae mlh1 strain growth inhibition, stronger effect = higher value
Summary of the method: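 A yeast strain with a defined genetic lesion serves as the test organism. Cultures receive compound or vehicle, and growth is measured.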

[14] = NCI Yeast Anticancer Drug Screen. Data for the sgs1 strain (AID 173);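 further: 0% = growth of vehicle-only control cultures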; details: S. cerevisiae sgs1 mutant, stronger effect = higher value
Summary of the method: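 A genetically defined yeast mutant is incubated with the test compound, and its growth is compared to that of the same strain given vehicle.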

[15] = NCI Yeast Anticancer Drug Screen. Data for the mlh1 rad18 strain (AID 175); details: S. cerevisiae mlh1 rad18 strain growth inhibition, stronger effect = higher value
Summary of the method: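 Steps: expose repair-defective yeast to compound; measure growth; express inhibition against vehicle-treated controls.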

[16] = at 5.0 µM (retest, dose inferred, filed as 0.5)
[17] = at 50.0 µM (retest, dose inferred, filed as 5.0)

Measured: growth inhibition

Brc1ccccc1-c1ncc(-c2ccccc2)o1
active: [4]; at 33.0 µM 73% | [4]; at 100.0 µM 78% | [5]; [17] 81% | [5]; at 50.0 µM 72.2% | [5]; at 100.0 µM 70% | [6]; [17] 98% | [6]; at 100.0 µM 76% | [7]; at 100.0 µM 80% | [8]; at 50.0 µM 71.4% | [11]; at 33.0 µM 74% | [11]; [17] 82% | [11]; at 50.0 µM 71.2% | [11]; at 100.0 µM 76% | [15]; [17] 82%
inactive: [1]; at 1.2 µM -7% | [1]; at 3.7 µM -3% | [1]; at 11.0 µM 19% | [1]; at 33.0 µM 42% | [1]; at 100.0 µM 55% | [2]; at 1.2 µM -12% | [2]; at 3.7 µM -26% | [2]; at 11.0 µM -12% | [2]; at 33.0 µM 21% | [2]; at 100.0 µM 44% | [3]; at 1.2 µM -14% | [3]; at 3.7 µM 10% | [3]; at 11.0 µM -1% | [3]; at 33.0 µM 38% | [3]; at 100.0 µM 62% | [4]; at 1.2 µM 15% | [4]; at 3.7 µM 27% | [4]; at 11.0 µM 33% | [5]; at 1.2 µM -1% | [5]; at 3.7 µM -2% | [5]; [16] 42% | [5]; at 11.0 µM 24% | [5]; at 33.0 µM 66% | [6]; at 1.2 µM 7% | [6]; at 3.7 µM -23% | [6]; [16] 42% | [6]; at 11.0 µM -10% | [6]; at 33.0 µM 40% | [6]; at 50.0 µM 47.1% | [7]; at 1.2 µM -43% | [7]; at 3.7 µM -36% | [7]; at 11.0 µM -16% | [7]; at 33.0 µM 55% | [8]; [16] -18% | [8]; [17] 61% | [9]; at 1.2 µM 0% | [9]; at 3.7 µM -8% | [9]; at 11.0 µM 3% | [9]; at 33.0 µM 6% | [9]; at 100.0 µM 5% | [10]; [16] 33% | [10]; [17] 68% | [10]; at 50.0 µM 37.9% | [11]; at 1.2 µM 15% | [11]; at 3.7 µM 6% | [11]; [16] 40% | [11]; at 11.0 µM 52% | [12]; at 1.2 µM -46% | [12]; at 3.7 µM -43% | [12]; at 11.0 µM -35% | [12]; at 33.0 µM 21% | [12]; at 100.0 µM 43% | [13]; at 1.2 µM -4% | [13]; at 3.7 µM -13% | [13]; at 11.0 µM 15% | [13]; at 33.0 µM 47% | [13]; at 100.0 µM 60% | [14]; at 1.2 µM -1% | [14]; at 3.7 µM -17% | [14]; at 11.0 µM 7% | [14]; at 33.0 µM 50% | [14]; at 100.0 µM 60% | [15]; [16] 37% | [15]; at 50.0 µM 56.9%
